An excerpt weighted towards active compounds, which were near 2.4% of everything screened.
WRN inhibitor – blocks human WRN helicase | Potency, µM (doses to about 114 µM), without a hit: at the highest dose activity change, negative = inhibition, most hits filed as inhibitors | WRN helicase unwinding, fluorescent forked duplex, kinetic | 360,000 compounds, 0.46% hits | Q14191; also: % is scaled to controls: 0 for no effect and ±100 for the full control effect; nearly all actives have a fitted effect of over 55% in size
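Kinetic fluorescence helicase assay: unwinding of a quenched forked DNA duplex (100 nM final) with 2 mM ATP final raises red fluorescence (525/598 nm). Compounds sat 15 min at room temperature with 20 nM WRN beforehand.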
FEN1 inh – inhibitors of human flap endonuclease 1; Potency, µM (highest dose often 114 µM), without a hit: at the highest dose activity change, negative = inhibition, usual class: inhibitors; 390,000 compounds, 0.35% hits; AID 588795; Recombinant FEN1 flap cleavage, fluorescence, 15 min; P39748; also: % is scaled to controls: 0 for no effect and ±100 for the full control effect; nearly all actives have a fitted effect of over 65% in size
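With each library titrated from low to high concentration, compounds met 10 nM FEN1 for 15 min at room temperature before 50 nM substrate was added; readings at 0 and 15 min fed four-parameter Hill curve fits.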
POLH inh – DNA polymerase eta (human) inhibition; Q9Y253; recombinant Pol eta, fluorescent DNA replication assay; Potency, µM (highest dose often 114 µM), for inactives: at the top dose activity change, negative = inhibition, actives largely listed as inhibitors; 390,000 compounds, 1.2% hits; also: % is scaled to controls: 0 for no effect and ±100 for the full control effect
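Pol eta (10 nM) was preincubated with compounds for 15 min at room temperature, after which fluorescent replication substrate (50 nM final) was added to start the reaction. Fluorescence was read kinetically at 0 and 10 min.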
Pol beta inh – DNA polymerase beta (human) inhibition; P06746; Pol beta primer extension/strand displacement, fluorescence kinetic; Potency, µM (doses to about 114 µM), inactives show top-dose activity change, negative = inhibition, usual class: inhibitors; 340,000 compounds, 1.3% hits; AID 485314; also: % is scaled to controls: 0 for no effect and ±100 for the full control effect
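Reaction started by 50 nM substrate onto compound-treated Pol beta (10 nM, 15 min preincubation, room temperature); plates read at 0 min and 10 min. Normalized concentration-effect data fitted by four-parameter Hill equation.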
POLK inh – inhibitors of human DNA polymerase kappa | Q9UBT6 | purified Pol kappa, fluorescent DNA synthesis assay, 10 min | Potency, µM (series often up to 107 µM), inactives show at the top dose activity, negative = inhibition, hits mostly inhibitors | 400,000 compounds, 0.53% hits | AID 588579; also: % is scaled to controls: 0 for no effect and ±100 for the full control effect
Target sequence (Q9UBT6 whole entry, looked up): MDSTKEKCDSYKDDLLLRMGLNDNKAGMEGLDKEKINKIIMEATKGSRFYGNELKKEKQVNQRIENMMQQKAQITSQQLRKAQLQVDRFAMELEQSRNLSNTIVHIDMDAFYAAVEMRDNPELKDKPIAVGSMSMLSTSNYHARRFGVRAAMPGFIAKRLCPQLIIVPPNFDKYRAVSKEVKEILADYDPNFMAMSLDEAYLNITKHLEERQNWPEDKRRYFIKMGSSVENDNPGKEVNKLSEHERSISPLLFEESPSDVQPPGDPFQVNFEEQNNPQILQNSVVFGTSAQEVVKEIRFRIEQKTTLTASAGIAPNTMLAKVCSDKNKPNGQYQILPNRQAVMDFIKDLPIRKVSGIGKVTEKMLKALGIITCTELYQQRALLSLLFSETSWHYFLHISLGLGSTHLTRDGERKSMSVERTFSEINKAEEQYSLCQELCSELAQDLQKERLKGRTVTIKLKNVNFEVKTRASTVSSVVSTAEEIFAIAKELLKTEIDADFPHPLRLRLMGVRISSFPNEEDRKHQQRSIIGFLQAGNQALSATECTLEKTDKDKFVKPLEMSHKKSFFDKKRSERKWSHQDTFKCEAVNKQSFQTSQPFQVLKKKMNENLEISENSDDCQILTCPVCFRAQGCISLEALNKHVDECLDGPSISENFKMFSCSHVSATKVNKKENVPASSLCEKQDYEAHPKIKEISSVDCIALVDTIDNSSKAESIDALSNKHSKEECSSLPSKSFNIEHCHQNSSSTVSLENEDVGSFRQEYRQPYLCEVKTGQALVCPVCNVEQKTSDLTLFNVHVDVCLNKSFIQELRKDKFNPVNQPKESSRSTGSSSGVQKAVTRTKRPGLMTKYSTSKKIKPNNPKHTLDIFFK
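Inhibition of 10 nM Pol kappa is measured by a fluorescent read-out at 0 and 10 min following addition of 50 nM substrate (final), with a 15-min room-temperature compound preincubation.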
Pol iota inh – DNA polymerase iota (human) inhibition; Q9UNA4; Pol iota fluorescent replication assay, 10 min; Potency, µM (series often up to 115 µM), for the others: at the highest dose activity, negative = inhibition, usual class: inhibitors; 390,000 compounds, 1% hits; AID 588590
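Fluorescent replication assay read twice, at 0 min and 10 min after adding 50 nM (final) substrate. Enzyme (10 nM) and compounds were first incubated 15 min at room temperature; enzyme-free buffer wells were negative controls.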
The depositor's hits bear a star; u = inconclusive; x = no result given; [ ] = another dose, or the depositor's remark. Calls follow the shape of the dose curve; as a rule, active = well fitted curve in the direction sought with a large enough effect; inconclusive = small, poorly fitted or top-dose-only effect, or another doubt; inactive = no such curve, though single readings can be large; an effect the other way counts as inactive or inconclusive. Potency is read from the fitted curve at half-maximal effect.

SMILES	WRN inhibitor	FEN1 inh	POLH inh	Pol beta inh	POLK inh	Pol iota inh
CCOC(=O)Cc1cc(=O)n2[nH]c(-c3ccccc3)c(-c3ccccc3)c2n1	u	0%	79µM*	14µM*	79µM*	u
Cc1cc(Cl)ccc1NNC(N)=S	-1%[11.6 µM]	-4%	-9%	10%	-7%	14µM*
O=C(c1ccccc1)c1ccc2nc(N3CCN(C(=O)c4ccco4)CC3)c3nncn3c2c1	-12%	-4%	-27%	12%	2%	79µM*
O=C(CSc1nc(O)cc(=O)[nH]1)Nc1ccc2c(c1)CCC2	u	u	-17%	u	79µM*	16µM*
Cc1cc(=O)n2[nH]c(-c3ccsc3-n3c(C)ccc3C)cc2n1	u	u	7.9µM*	u	28µM*	7.9µM*
COc1ccc(NCc2ccc([N+](=O)[O-])s2)c(OC)c1	-32%	u	u	22µM*	-28%	-9%
Cc1[nH]n(-c2ccccc2)c(=O)c1CCO	-2%	12%	2%	12%	-14%	1%
CN1CCc2nc(SCC(=O)Nc3cccc(F)c3)c(C#N)c(-c3cccs3)c2C1	-19%	-9%	0%	19%	0%	34%
CC1=C(C#N)C(=O)N(C2CCS(=O)(=O)C2)C(=O)/C1=C\c1ccc(C)o1 (centres undefined)	x	x	x	13µM*	x	x
Cc1ccc(C2=NN(C(=O)CCC(=O)O)C(c3cn(-c4ccccc4)nc3-c3ccc(C)cc3)C2)cc1 (centres undefined)	u	-32%	u	22µM*	-5%[60.1 µM]	1%
CCC1=NN(C(=O)C(=O)Nc2ccc(OC)cc2)C(O)(C(F)(F)F)C1 (centres undefined)	-3%	5%	-13%	2%	-6%	-16%
CC(C)CC1=C/C(=C/c2ccc(-c3ccccc3)o2)C(=O)O1	50µM*	u	2.8µM*	16µM*	45µM*	20µM*
O=C(N/N=C/c1ccc([N+](=O)[O-])o1)c1cc2ccccc2o1	-10%	-11%	u	u	u	u
C=CCn1c(SC)nnc1C1COc2ccccc2O1 (centres undefined)	-4%	-1%	-18%	4%	2%	103%
O=C(CN1C(=O)/C(=C/c2ccco2)SC1=S)Nc1ccc(O)c(C(=O)O)c1	-1%	u	u	10µM*	u	-41%
O=C(O)CCn1ccc2cc(S(=O)(=O)N3CCCCC3)ccc21	x	11%	-11%	9%	-15%	-5%
Cc1cc(Cl)cc(Cl)c1OCC(=O)NCc1ccco1	-4%[11.6 µM]	-3%	20µM*	40µM*	-43%	u
Cc1nn2c(=O)cc(COc3ccc(/C=C(\C#N)C(=O)Nc4ccccc4)cc3Cl)nc2s1	x	7%	-22%	u	-13%	u
CC(=O)N(/N=C1\Sc2ccccc2C1=O)c1ccccc1C	-8%[57.1 µM]	0%	20µM*	0%	1%	7%
O=C(Nc1ccc2nc(C3CC3)n(Cc3ccccc3)c(=O)c2c1)C1CC1	-2%	-1%	-6%	1%	5%	28%
Cc1cc(C)cc(C(=O)Nc2ccc(-c3nc4ncccc4o3)cc2)c1	x	11%	u	14µM*	-9%	-4%
S=c1[nH]nc(-c2cc(-c3ccccc3)n[nH]2)n1/N=C/c1ccc(Cl)cc1	-17%[11.6 µM]	14%	u	40µM*	-9%	16µM*
O=C(O)c1ccc(N=c2oc3cc(O)ccc3cc2C(=O)NCc2ccccc2)cc1	-17%	u	u	u	-11%	-32%
CCNc1ccc(Br)cc(C(=O)/C=C/c2ccc3c(c2)OCO3)c1=O	u	u	11µM*	20µM*	u	4µM*
CCOc1ccc(NC(=S)Nc2ccc3nsnc3c2)cc1	-5%[11.6 µM]	-31%	22µM*	u	-4%	10µM*
SMILES	WRN inhibitor	FEN1 inh	POLH inh	Pol beta inh	POLK inh	Pol iota inh
O=C1N/C(=C/c2cccn2-c2ccccc2)C(=O)N1Cc1ccc(F)cc1	4%	1%	3%	-12%	-2%	30%
Cc1ccc2nc(NC(=O)c3ccc(Br)o3)sc2c1	5%	2%	-13%	-18%	6%	8%
CC(=O)c1c(C)oc2ccc(NS(=O)(=O)c3ccc(O)c(C(=O)O)c3)cc12	-25%[57.1 µM]	-4%	25µM*	u	-29%	u
COc1ccc(C(=O)OCc2cc(=O)oc3cc(C)ccc23)cc1S(=O)(=O)N1CCOCC1	0%	x	2%	x	x	x
CCOC(=O)c1cc(C(=O)Nc2ccccc2F)nn1C	-9%	-7%	-11%	15%	-2%	-3%
Cc1ccc(NC(=O)C(C)OC(=O)c2nc(Cl)ccc2Cl)cc1S(=O)(=O)N1CCOCC1 (centres undefined)	-4%[11.6 µM]	-24%	u	x	-30%	u
Nn1c(SCC(=O)Nc2cc(C(F)(F)F)ccc2Cl)nncc1=O	u	-4%	u	5%	u	79µM*
COc1cc(=O)[nH]c(SC(C)C(=O)Nc2nc3c(s2)CCCC3)n1 (centres undefined)	0%	-26%	-16%	25%	4%	36%
Cc1cccc(NCN2C(=O)c3ccncc3C2=O)n1	12%	3%	7%	21%	-10%	-2%
COCCn1c(C)cc(O)c(C(=O)Nc2cccc(Cl)c2)c1=O	2%	21%	1%	2%	-32%	13%
O=C1c2ccccc2C(=O)c2c([N+](=O)[O-])ccc(O)c21	u	u	32µM*	u	-36%	50µM*
CCc1cccc2sc(N(CCCN3CCOCC3)C(=O)CS(=O)(=O)c3ccccc3)nc12	-29%	-34%	-27%	x	-38%	89µM*
CCOC(=O)CN1C(=O)S/C(=C/c2ccco2)C1=O	-9%	2%	-18%	-6%	-11%	64%
COc1ccccc1/C=C/c1onc(C)c1S(=O)(=O)N1CCC(C(=O)NC2CCCCCC2)CC1	3%	16%	-23%	15%	2%	-17%

High-throughput results from PubChem.
